# Screens deposited in PubChem by National Center for Advancing Translational Sciences (NCATS).
# ALDH1A1 inh: ALDH1A1 (human) enzyme inhibition; P00352; Purified ALDH1A1, NADH fluorescence, propionaldehyde substrate; Potency, µM (series often up to 75.3 µM), for the others: top-dose activity, negative = inhibition, usual class: inhibitors; actives 7.3% (n = 220,000); AID 1030;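 further: plate controls were no enzyme wells and a reference inhibitor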
# Target sequence (P00352 whole entry, looked up): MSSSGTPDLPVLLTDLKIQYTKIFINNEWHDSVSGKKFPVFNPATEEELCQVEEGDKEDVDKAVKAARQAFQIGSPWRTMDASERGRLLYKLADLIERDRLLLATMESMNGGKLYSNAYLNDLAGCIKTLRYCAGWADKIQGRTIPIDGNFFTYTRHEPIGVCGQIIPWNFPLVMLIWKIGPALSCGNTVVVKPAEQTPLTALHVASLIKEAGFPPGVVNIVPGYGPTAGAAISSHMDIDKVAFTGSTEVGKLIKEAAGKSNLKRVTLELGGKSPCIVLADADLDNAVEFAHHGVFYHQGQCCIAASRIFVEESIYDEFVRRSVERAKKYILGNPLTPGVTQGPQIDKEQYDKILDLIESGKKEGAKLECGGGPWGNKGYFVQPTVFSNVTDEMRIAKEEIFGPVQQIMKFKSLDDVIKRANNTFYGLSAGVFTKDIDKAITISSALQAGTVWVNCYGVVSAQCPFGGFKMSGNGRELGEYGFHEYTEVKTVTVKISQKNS
# HttQ103 aggreg: reduces HttQ103-GFP aggregates in PC12 cells. PC12 HttQ103-GFP aggregates, Acumen cytometry, 40 h. Potency, µM (highest dose often 46.1 µM), without a hit: at the top dose activity change, negative = inhibition, hits mostly inhibitors. actives 1.1% (n = 220,000). AID 1688; active means well fitted curve in the direction sought with a large enough effect; inconclusive means small, poorly fitted or top-dose-only effect, or another doubt; inactive means no such curve, though single readings can be large; an effect the other way counts as inactive or inconclusive; further: on the % scale 0 is the no-effect control and ±100 the full control effect; nearly all actives have a fitted effect of over 60% in size
#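 Multiplexed with ATP-based cell death, this channel scores GFP aggregates in PC12 cells expressing inducible HTTex1-Q103-GFP. Induction used 100 nM tebufenozide; compounds were tested in concentration series.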
# HPGD inh: HPGD (human) dehydrogenase inhibition | P15428 | purified HPGD, NADH fluorescence kinetic, PGE2 substrate | Potency, µM, for the others: at the highest dose activity change, negative = inhibition, actives largely listed as inhibitors | actives 4.3% (n = 150,000) | AID 894; further: on the % scale 0 is the no-effect control and ±100 the full control effect
# Target sequence (P15428 whole entry, looked up): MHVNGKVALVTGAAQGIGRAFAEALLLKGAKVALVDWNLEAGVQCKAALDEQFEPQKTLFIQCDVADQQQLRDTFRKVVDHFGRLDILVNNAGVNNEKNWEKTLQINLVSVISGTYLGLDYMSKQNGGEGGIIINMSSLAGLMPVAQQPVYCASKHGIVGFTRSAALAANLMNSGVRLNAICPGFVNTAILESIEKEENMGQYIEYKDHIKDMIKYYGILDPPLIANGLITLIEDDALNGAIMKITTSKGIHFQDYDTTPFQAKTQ
#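 NADH formation kinetics: reaction with 30 uM PGE2 and 1 mM NAD+ (final), 20 nM enzyme, Tris-HCl pH 8 with Tween 20, after 15 min compound preincubation at room temperature. Fluorescence change, last versus first of five reads.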
# HTT cytoprotect: protects HTT-Q103 PC12 cells, measured by ATP; PC12 HTT-Q103 induced, cytoprotection, ATP luminescence, 40 h; Potency, µM (top dose mostly 56.4 µM), for inactives: cytoprotection (ATP increase), most hits filed as activators; actives 0.14% (n = 230,000); active means well fitted curve in the direction sought with a large enough effect; inconclusive means small, poorly fitted or top-dose-only effect, or another doubt; inactive means no such curve, though single readings can be large; an effect the other way counts as inactive or inconclusive; further: % of control where 0% means no effect; nearly all actives have a fitted effect of over 45% in size
#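 ATP quantification (ATPlite) reports survival of PC12 cells in which tebufenozide, 100 nM final, switches on Htt exon 1 with 103 glutamines linked to GFP; compounds are titrated.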
# LMNA splice mod: LMNA splicing modulation; HeLa LMNA splicing GFP/RFP minigene ratio, 48 h; Potency, µM (top dose mostly 46.1 µM), without a hit: at the top dose ratio change, negative = inhibition, usual class: inhibitors; actives 0.01% (n = 200,000); AID 1487; active means well fitted inhibition curve with a large enough effect in the signal ratio, with a control signal flat, not every such curve was filed as active; inconclusive means small, poorly fitted or top-dose-only effect, or effect the other way, or a change in a side signal; the % refers to the signal ratio; further: on the % scale 0 is the no-effect control and ±100 the full control effect
#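 S3 HeLa cells stably expressing lamin A-EGFP splicing minigene plus DsRed2, 600 cells/well, 48 h compound exposure at 37C. Laser-scanning cytometry; analysed as GFP (500-530 nm)/RFP (575-640 nm) total intensity ratio; 0.5% DMSO vehicle.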
# * marks the source's active call; other numbers are inactive results; ? = inconclusive; · = no result shown; ! = not active in a repeat; [ ] = dose if it differs, or a comment. The list is not random: actives were taken first. Their share in the collection is about 8.8%. Unless noted, the call rests on the fitted dose curve; in most records, active means well fitted inhibition curve with a large enough effect (not every such curve was filed as active); inconclusive means small, poorly fitted or top-dose-only effect, or another doubt; inactive means no such curve, though single readings can be large or run the other way. Potency means the concentration at half of the fitted maximal effect.
SMILES,ALDH1A1 inh,HttQ103 aggreg,HPGD inh,HTT cytoprotect,LMNA splice mod
Cc1ccc(N2C(=O)SC(N(CC(=O)O)c3cccc(C)c3)C2=O)cc1 (configuration not stated),?,10.7%,3.9%,-23.0%[10 µM],2.6%
COc1ccc(-c2nn3c(COc4ccccc4)nnc3s2)cc1OC,?,17.9%,?,-68.1%,3.1%
c1cncc(-c2cncnc2NCc2cccs2)c1,4.9%,·,·,?,-4.3%
O=C(Cc1ccc(Cl)cc1Cl)OCC(=O)N1CCN(C(=O)c2ccco2)CC1,14.1µM*,12.7%,·,-17.6%,-19.6%[9.22 µM]
CCNC(=S)/N=C(/Nc1ccccc1)Nc1nc(C)cc(C)n1,·,13.0%[9.22 µM],·,3.6%[10 µM],·
COc1ccc(-n2c(O)c(/C=N/NS(=O)(=O)c3ccc(C)c([N+](=O)[O-])c3)c3ccccc3c2=O)cc1OC,?,-8.6%,·,-4.1%[10 µM],?
COc1ccc(-c2cc(C(=O)Nc3sc4c(c3C#N)CCCC4)c3ccccc3n2)cc1,?,-11.8%,?,-3.2%[10 µM],?
CCc1ccc2nc(N3CCN(C(=O)c4ccccc4)CC3)sc2c1,·,·,·,·,11.1%[46 µM]
CC1CCC2(CC1)NC(=S)N(c1ccccc1)N2 (configuration not stated),15.8µM*,10.5%,-4.1%,-11.5%[10 µM],?
C[C@@H]1CNCCN1S(=O)(=O)c1cccc2cnccc12,-2.8%,·,1.5%,12.6µM*!,·
N#C/C(=C/c1cn(CC(=O)O)c2ccccc12)C(=O)Nc1ccccc1,25.1µM*,3.0%[9.22 µM],·,7.7%[10 µM],?
Cc1cc(NC(=O)COn2nnc3ccc(Cl)cc32)no1,-5.4%,0.6%,-10.6%,12.8%[10 µM],1.7%
COc1ccc(CCN2C(=O)c3cccc4c(C(=O)N5CCCCC5)ccc(c34)C2=O)cc1OC,10µM*,?,12.6µM*,-18.5%[10 µM],?
Cc1occc1-c1nnc(SCC(=O)Nc2ccccc2-c2ccccc2)n1C,22.4µM*,-4.9%,-6.6%,-5.3%[10 µM],?
O=c1c2c3c(sc2[nH]c(=S)n1Cc1ccco1)CCC3,·,6.4%[9.22 µM],·,10.9%[10 µM],·
NC1=CC(=O)c2cccc3cccc1c23,1µM*,?,-14.5%,-107.0%,15.1%
CCc1cccc(C)c1NC(=O)c1cc(C)oc1C,-2.8%,1.26µM*,-8.2%,1.4%[0.074 µM],-7.3%
CN(Cc1ccccc1)C1CC(=O)N(c2ccc(C(=O)O)cc2)C1=O (configuration not stated),28.2µM*,-4.2%,-6.1%,-20.3%[0.074 µM],-13.2%
O=C(c1cccc(F)c1)N1CCC(N2CCOCC2)CC1,14.1µM*,-4.5%,-8.4%,8.4%,2.0%
COc1cccc(C2CC(=O)NC(SC)=C2C#N)c1 (configuration not stated),?,-31.3%,-12.6%,-3.1%,2.6%
O=C(C1=C(O)C(=O)N(c2ncccn2)C1c1ccc(Cl)c(Cl)c1)c1ccco1 (configuration not stated),7.94µM*,13.2%,?,3.6%,25.4%
CC(C)CC1N=C2c3ccccc3N=C(SCC(=O)NCCc3ccc(Cl)cc3)N2C1=O (configuration not stated),·,·,·,·,-5.1%[46 µM]
CCOc1ccc(N2CCCn3c2nc2c3c(=O)n(CCc3ccccc3)c(=O)n2C)cc1,11.2µM*,6.0%,?,-4.1%[0.074 µM],-0.9%
COc1cccc(CCc2nnc(CCC(=O)N3CCN(Cc4ccccn4)CC3)o2)c1,8.91µM*,34.3%[9.22 µM],·,-5.1%[10 µM],·
O=C(c1ccc(COc2ccc(F)cc2)o1)n1cccn1,-2.1%,1.4%,-11.4%,35.8%,2.0%
SMILES,ALDH1A1 inh,HttQ103 aggreg,HPGD inh,HTT cytoprotect,LMNA splice mod
COc1ccc(NS(=O)(=O)CC23CCC(CC2=O)C3(C)C)cc1 (configuration not stated),7.94µM*,4.2%,-13.6%,14.7%,5.5%
Cc1ccc(S(=O)(=O)NC(=O)Nc2ccc(F)cc2)cc1,-1.0%,-17.6%,-8.7%,10.8%[10 µM],2.9%
CN(C)c1nc(N)nc(CSc2ncc(Cl)cc2Cl)n1,-9.1%,5.9%,8.91µM*,-9.2%,7.1%
Cc1cccc(C)c1NC(=O)CCCN1C(=O)CCn2nc(-c3cn(C)c4ccccc34)cc21,·,·,·,·,3.4%[46 µM]
CC(=O)CSc1nnc2cc(C)c3ccccc3n12,-9.2%,17.7%,·,-4.2%[10 µM],-12.1%[46 µM]
O=C1CN(C(=O)c2cccc(Br)c2)C(c2ccccc2)c2cc(Cl)ccc2N1 (configuration not stated),·,·,·,·,-3.5%[46 µM]
CCn1cc(C(=O)NCC2CCCO2)c(=O)c2cc(S(=O)(=O)N3CCCCCC3)ccc21 (configuration not stated),4.47µM*,4.3%,-11.7%,-24.2%,10.9%
COc1ccc2cc(CN(Cc3ccco3)Cc3nnnn3C3CCCCC3)c(=O)[nH]c2c1,7.94µM*,-8.5%,-10.8%,-21.7%[10 µM],?
COc1ccc(-c2nnc(SCC(=O)Nc3ccc(C)c(C)c3)s2)cc1,·,·,·,·,11.0%[46 µM]
CSc1nc2nc3c(cc2c(=O)n1-c1ccccc1C)COC(C)(C)C3,·,25.2%[9.22 µM],·,25.1%[10 µM],·
COc1ccc(-c2n[nH]c(C)c2-c2cnn(-c3ccccc3)c2)c(O)c1C,9.2%,-32.0%,-12.3%,-43.4%,?
Clc1cccc(N2CCN(c3nnnn3-c3ccccc3)CC2)c1,?,-6.7%,·,-18.2%,?
O=C(Nc1cccc(-c2cn3c(n2)SCC3)c1)c1ccc(Br)o1,15.8µM*,12.1%,·,-42.0%,?
COc1cccc2cc(C(=O)N3CCC(C)CC3)c(=O)oc12,?,2.6%,12.6µM*,10.8%,2.0%
O=C(NCc1ccc2c(c1)OCO2)c1cccs1,8.6%,-7.5%,28.2µM*,-26.6%,0.9%
Cc1cccc(N2CCN(C(=O)c3cnn(-c4ccccc4Cl)c3C3CCN(C(=O)OC(C)(C)C)CC3)CC2C)c1 (configuration not stated),·,·,·,·,-3.1%[46 µM]
CC(C)(c1ccccc1)c1ccc(OCC(O)CNC2CCN(Cc3ccccc3)CC2)cc1 (configuration not stated),?,?,·,-58.1%,6.4%[9.22 µM]
Cc1cc(C)nc(SCc2ccc(C(=O)N/N=C3\CC(C)CC(C)(C)C3)cc2)n1 (configuration not stated),7.94µM*,7.8%,·,10.9%[10 µM],-8.9%
COc1ccc2sc(C)[n+](C)c2c1,?,-21.0%,·,11.2µM*,·
O=C(CNC(=S)N(Cc1ccccc1)Cc1cccnc1)N1CCOCC1,-3.2%,2.8%,·,-13.8%,·
CC(=O)c1cc(CC=C(C)C)c(O)c(CC=C(C)C)c1O,14.5%,3.9%,-18.4%,-16.1%,4.1%
COc1ccc(CCNC(=O)c2ccc3c(c2)OCCO3)cc1,-7.7%,7.9%,·,·,·
CCOC(=O)c1cc2c(nc1NC(=S)Nc1ccccc1)CC(C)(C)OC2,14.1µM*,-4.3%,-3.6%,1.9%[10 µM],-6.3%
O=C(CCn1nc(-c2ccccc2)c2ccccc2c1=O)NCC1CCCO1 (configuration not stated),?,0.3%,28.2µM*,-6.5%,?
COc1cc(NC(=O)c2ccc3c(=O)n(Cc4ccco4)c(=S)[nH]c3c2)cc(OC)c1OC,1.26µM*,?,-11.2%,-82.5%[10 µM],?
CN(CC(=O)Nc1ccc([N+](=O)[O-])cc1Br)Cc1c(F)cccc1Cl,10µM*,-10.0%[9.22 µM],·,9.1%[10 µM],·
O=C(NCc1ccc2c(c1)OCO2)c1cc(-c2ccccn2)nc2ccccc12,1.26µM*,-17.5%,·,-10.9%[10 µM],?
